Results published in PubChem BioAssay (Tox21).
Values joined by “and” are separate entries in the source; they are usually repeats but may differ in a detail not shown here. Equal entries are not always repeated. Inconclusive results are not listed. Some compounds were tested as several samples or in several runs, with calls that do not always agree. Active and inactive are the calls of the source. Unless noted, calls come from the whole dose curve; as a rule, active = well fitted curve in the direction sought with a large enough effect in the repeat runs; inconclusive = weak or mixed curves; inactive = no such curve, though single readings can be large; an effect the other way counts as inactive or inconclusive.

Legend:
[1] = qHTS RealTime-Glo MT Cell Viability Assay in HEK293 cells - 24 hour (AID 1224886); note: top concentration of the series differs between compounds; nearly all actives have a fitted effect of over 50% in size
How it was run: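 Quantitative high-throughput screen of the Tox21 10K library in HEK293: cells and RealTime-Glo reagents plated together, compound added at 5 h, luminescence monitored through 40 h at 37 C.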

[2] = qHTS RealTime-Glo MT Cell Viability Assay in HEK293 cells - 8 hour (AID 1224887); note: top concentration of the series differs between compounds; nearly all actives have a fitted effect of over 50% in size
How it was run: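 qHTS format; HEK293 cells with NanoLuc/prosubstrate reagent, 37 C/5% CO2 for 5 h pre-dosing; compounds 23 nL in DMSO; luminescence at each time point reflects viable cells.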

[3] = A CellTox Green Cytotoxicity Assay to monitor cytotoxicity in HEK293 cells - 16 hour (AID 1224888); note: nearly all actives have a fitted effect of over 35% in size
How it was run: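 Each value comes from one timepoint of a single continuous run in which HEK293 cells with CellTox Green were exposed to compound for up to 40 h at 37 C, dye fluorescence rising with cell death.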

[4] = qHTS RealTime-Glo MT Cell Viability Assay in HepG2 cells - 0 hour (AID 1224889); note: nearly all actives have a fitted effect of over 50% in size
How it was run: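 Compound treatment began 5 h after plating HepG2 cells (600/well) with NanoLuc luciferase and prosubstrate. Plates stayed at 37 C for 40 h; luminescence was captured at six time points, 0 h through 40 h.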

[5] = A CellTox Green Cytotoxicity Assay to monitor cytotoxicity in HepG2 cells - 8 hour (AID 1224890); note: nearly all actives have a fitted effect of over 45% in size; note: potency is the fitted concentration of half-maximal effect
How it was run: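 Continuous culture of HepG2 cells with a membrane-impermeant DNA dye; rising fluorescence marks dead cells. Compound exposure lasted up to 40 h at 37 C, with reads every 8 h from 0 h.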

[6] = qHTS assay to identify small molecule antagonists of the estrogen receptor alpha (ER-alpha) signaling pathway using the BG1 cell line in the presence of 0.1 nM 17-beta-estradiol - cell viability counter screen (AID 1259241); note: nearly all actives have a fitted effect of over 40% in size
How it was run: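 Following 5 days in phenol red-free medium with charcoal-stripped serum, VM7Luc4E2 cells received test compounds alongside 0.1 nM 17beta-estradiol (final) at 37C for 22 hr. Live cells were then quantified via protease-substrate fluorescence.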

[7] = qHTS assay to identify small molecule antagonists of the androgen receptor (AR) signaling pathway using the MDA cell line in the presence of 0.5 nM R1881 - cell viability counter screen (AID 1259242); note: nearly all actives have a fitted effect of over 45% in size
How it was run: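 Fluorescence from CellTiter-Fluor, which reports protease activity of live cells, was read 30 min after reagent addition to MDA-kb2 cells that had been incubated 16 hr with compound and 0.5 nM R1881.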

[8] = molecular target: Estrogen receptor (Homo sapiens) (UniProt P03372); experiment: qHTS assay to identify small molecule antagonists of the estrogen receptor alpha (ER-alpha) signaling pathway using the BG1 cell line in the presence of 0.1 nM 17-beta-estradiol (AID 1259244); note: nearly all actives have a fitted effect of over 50% in size; note: potency is the fitted concentration of half-maximal effect
How it was run: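 Quantitative high-throughput screen in VM7Luc4E2 cells: compound plus 0.1 nM E2 (final), 22 h, 37C, 5% CO2; ONE-Glo added, 30 min room temperature, luminescence measured.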

[9] = qHTS assay to identify small molecule HDAC inhibitors (AID 1259364); note: top concentration of the series differs between compounds; nearly all actives have a fitted effect of over 45% in size
How it was run: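 Endogenous HDAC class I/II activity was measured in wild-type HCT-116 cells by HDAC-Glo luminescence after 2 h compound treatment.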

[10] = qHTS assay to identify small molecule HDAC inhibitors - cell viability counter screen (AID 1259365)
How it was run: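 HCT-116 wild-type, overnight attachment; 2hr drug exposure, 37C; CellTiter-Glo luminescent ATP readout after 30min RT.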

[11] = qHTS assay to identify small molecule agonists of the sonic hedgehog signaling (Shh) pathway - cell viability counter screen (AID 1259366); note: nearly all actives have a fitted effect of over 50% in size; note: potency is the fitted concentration of half-maximal effect
How it was run: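 Compounds in DMSO were pin-transferred onto 3T3 Gli1-Luc cells that had settled 4hr; plates then stood 24hr at 37C and 5% CO2. One hour before the end, CellTiter-Fluor was added and fluorescence recorded.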

[12] = qHTS assay to identify small molecule antagonists of the sonic hedgehog signaling (Shh) pathway - cell viability counter screen (AID 1259367); note: nearly all actives have a fitted effect of over 55% in size; note: potency is the fitted concentration of half-maximal effect
How it was run: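 Using CellTiter-Fluor, viability of Gli1-Luc reporter 3T3 cells is read by fluorescence in the wells used for the Shh luciferase assay. Treatment lasts 23 hr with conditioned medium, then reagent 1 hr at 37C.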

[13] = qHTS assay to identify small molecule agonists of the sonic hedgehog signaling (Shh) pathway (AID 1259368; calls by dose curve;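 note: NIH/3T3-derived 3T3Gli1-Luc cells carrying a stable Gli1-driven firefly luciferase reporter; series mostly up to about 92 µM; nearly all actives have a fitted effect of over 15% in size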)
How it was run: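 Luminescent signal was taken as a measure of Gli1-controlled luciferase expression in stably transfected NIH/3T3-derived cells that had been treated for 24 hr with compounds delivered in DMSO.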

[14] = qHTS assay to identify small molecule antagonists of the sonic hedgehog signaling (Shh) pathway (AID 1259369; calls by dose curve; note: nearly all actives have a fitted effect of over 45% in size; note: potency is the fitted concentration of half-maximal effect)
How it was run: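 Screening used 3T3Gli1-Luc cells at 2,000 per well, compounds delivered in DMSO, and conditioned medium as agonist stimulus; plates incubated 24hr at 37 C and 5% CO2 before a 30min luciferase step.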

[15] = molecular target: Estrogen receptor beta (Homo sapiens) (UniProt Q92731); experiment: qHTS assay to identify small molecule agonists of the estrogen receptor beta (ER-beta) signaling pathway (AID 1259377; active = well fitted activation curve with a large enough effect in the signal ratio in the repeat runs, not every such curve was filed as active; the % refers to the signal ratio)
How it was run: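 qHTS in ER-beta-UAS-bla HEK293T cells: 6 hr settling, then 16 hr compound at 37C, then LiveBLAzer substrate 2 h at RT before fluorescence reading.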

[16] = molecular target: Estrogen receptor beta (Homo sapiens) (UniProt Q92731); experiment: qHTS assay to identify small molecule antagonists of the estrogen receptor beta (ER-beta) signaling pathway (AID 1259378; active = well fitted inhibition curve with a large enough effect in the signal ratio in the repeat runs, not every such curve was filed as active; the % refers to the signal ratio)
How it was run: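 Antagonist mode: compounds added to beta-lactamase reporter HEK293T ER-beta-UAS cells stimulated with E2 (1nM final), 16 hr at 37C. LiveBLAzer B/G FRET substrate, 2 hours room temperature, fluorescence read-out.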

[17] = qHTS assay to identify small molecule agonists of the androgen receptor (AR) signaling pathway in the presence of an antagonist - cell viability counter screen (AID 1259379);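 note: MDA-kb2 human breast cancer cells carrying an MMTV luciferase reporter; series mostly up to about 92 µM; nearly all actives have a fitted effect of over 25% in size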
How it was run: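 In MDA-kb2 cells (human breast carcinoma, MMTV-luciferase), compounds at 15 concentrations plus 3.0uM nilutamide; 16 hr, 37C, 0% CO2; CellTiter-Fluor fluorescence read for viability.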

[18] = qHTS assay to identify small molecule agonists of the estrogen receptor beta (ER-beta) signaling pathway - cell viability counter screen (AID 1259380); note: nearly all actives have a fitted effect of over 30% in size; note: potency is the fitted concentration of half-maximal effect
How it was run: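 Viability of ER-beta-UAS-bla HEK293T cells was determined by CellTiter-Glo luminescence following 16 hr treatment with test compounds at 37C.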

[19] = molecular target: Androgen receptor (Homo sapiens) (UniProt P10275); experiment: qHTS assay to identify small molecule antagonists of the androgen receptor (AR) signaling pathway using the MDA cell line in the presence of 0.5 nM R1881 (AID 1259243); note: nearly all actives have a fitted effect of over 50% in size; note: potency is the fitted concentration of half-maximal effect
How it was run: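 Inhibition of R1881 (0.5 nM final) induced reporter signal was measured in human MDA-kb2 cells; note the MMTV promoter also responds to GR. Exposure lasted 16 hr at 37C.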

[20] = molecular target: Androgen receptor (Homo sapiens) (UniProt P10275); experiment: qHTS assay to identify small molecule agonists of the androgen receptor (AR) signaling pathway in the presence of an antagonist (AID 1259381; calls by dose curve; note: nearly all actives have a fitted effect of over 15% in size)
How it was run: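 Here, 15-concentration compound series were pin-transferred onto MDA-kb2 MMTV-luciferase cells already dosed with nilutamide (3.0uM final). After 16hr at 37C, ONE-Glo was added and luminescence read 30min later at room temperature.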
% is set by controls: 0 for no effect and ±100 for the full control effect.

Chain of Androgen receptor (Homo sapiens) (P10275 whole entry, looked up): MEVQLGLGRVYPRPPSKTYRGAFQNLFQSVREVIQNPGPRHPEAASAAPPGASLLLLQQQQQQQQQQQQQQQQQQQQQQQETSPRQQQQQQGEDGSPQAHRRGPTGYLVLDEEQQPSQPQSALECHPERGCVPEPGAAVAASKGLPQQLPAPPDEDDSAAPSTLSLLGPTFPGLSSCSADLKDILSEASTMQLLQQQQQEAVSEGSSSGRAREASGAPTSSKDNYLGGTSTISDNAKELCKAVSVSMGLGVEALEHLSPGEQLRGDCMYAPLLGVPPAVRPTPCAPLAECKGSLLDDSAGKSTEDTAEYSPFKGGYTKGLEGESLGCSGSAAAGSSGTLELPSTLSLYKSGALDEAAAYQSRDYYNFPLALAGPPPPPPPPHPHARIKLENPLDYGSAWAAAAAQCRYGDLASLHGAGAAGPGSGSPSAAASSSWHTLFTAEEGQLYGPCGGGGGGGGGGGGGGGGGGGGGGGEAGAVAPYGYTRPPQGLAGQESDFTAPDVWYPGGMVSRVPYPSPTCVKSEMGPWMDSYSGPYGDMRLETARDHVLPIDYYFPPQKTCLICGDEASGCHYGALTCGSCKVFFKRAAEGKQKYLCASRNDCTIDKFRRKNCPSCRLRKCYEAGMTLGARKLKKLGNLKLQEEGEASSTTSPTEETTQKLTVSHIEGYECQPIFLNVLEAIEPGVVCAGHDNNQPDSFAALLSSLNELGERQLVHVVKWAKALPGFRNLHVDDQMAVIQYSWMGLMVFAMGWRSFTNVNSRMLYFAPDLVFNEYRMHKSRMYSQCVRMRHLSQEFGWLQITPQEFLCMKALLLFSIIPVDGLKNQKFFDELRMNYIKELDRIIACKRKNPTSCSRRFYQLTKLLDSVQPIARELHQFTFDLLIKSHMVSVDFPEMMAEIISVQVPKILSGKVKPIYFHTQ
Chain of Estrogen receptor beta (Homo sapiens) (Q92731 whole entry, looked up): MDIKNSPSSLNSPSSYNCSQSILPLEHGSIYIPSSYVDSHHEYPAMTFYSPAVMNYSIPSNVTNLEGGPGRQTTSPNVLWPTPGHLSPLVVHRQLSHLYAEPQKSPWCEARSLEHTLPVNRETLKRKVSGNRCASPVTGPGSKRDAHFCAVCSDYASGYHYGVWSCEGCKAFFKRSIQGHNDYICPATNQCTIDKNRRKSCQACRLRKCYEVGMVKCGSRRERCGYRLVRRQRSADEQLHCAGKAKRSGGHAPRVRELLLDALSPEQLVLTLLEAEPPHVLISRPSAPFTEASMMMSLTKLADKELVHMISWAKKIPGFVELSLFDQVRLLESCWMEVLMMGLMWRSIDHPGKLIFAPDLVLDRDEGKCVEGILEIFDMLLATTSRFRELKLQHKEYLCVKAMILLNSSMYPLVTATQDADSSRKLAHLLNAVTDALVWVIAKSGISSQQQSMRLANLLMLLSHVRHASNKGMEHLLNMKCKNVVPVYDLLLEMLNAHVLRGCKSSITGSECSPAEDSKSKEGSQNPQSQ
Chain of Estrogen receptor (Homo sapiens) (P03372 whole entry, looked up): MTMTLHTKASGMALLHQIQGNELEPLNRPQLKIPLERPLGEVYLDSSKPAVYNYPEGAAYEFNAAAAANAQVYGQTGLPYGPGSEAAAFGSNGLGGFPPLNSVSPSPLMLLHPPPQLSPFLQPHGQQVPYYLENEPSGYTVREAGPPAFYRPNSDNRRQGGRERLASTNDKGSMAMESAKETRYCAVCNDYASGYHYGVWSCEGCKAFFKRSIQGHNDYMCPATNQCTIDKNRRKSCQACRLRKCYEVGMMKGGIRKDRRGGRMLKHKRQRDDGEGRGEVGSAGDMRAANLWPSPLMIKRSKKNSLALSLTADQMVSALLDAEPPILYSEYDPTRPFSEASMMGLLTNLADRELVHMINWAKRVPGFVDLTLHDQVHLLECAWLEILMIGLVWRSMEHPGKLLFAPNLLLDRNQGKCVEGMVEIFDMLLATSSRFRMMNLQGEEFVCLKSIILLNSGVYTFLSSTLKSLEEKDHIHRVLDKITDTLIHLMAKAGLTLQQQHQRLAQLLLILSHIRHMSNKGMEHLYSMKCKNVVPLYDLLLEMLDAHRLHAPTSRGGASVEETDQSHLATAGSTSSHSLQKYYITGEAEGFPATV

c1ccc(OP(Oc2ccccc2)Oc2ccccc2)cc1
inactive: Potency [1] | outcome [2] | Potency [3] | outcome [4] | Potency [5] | Potency [6] | outcome [7] | Potency [8] | Potency [9] | outcome [10] | Potency [11] | Potency [12] | outcome [13] | Potency [14] | Potency [15] | outcome [16] | outcome [17] | Potency [18]

Cc1cccc([N+](=O)[O-])c1
inactive: Potency [1] | outcome [2] | Potency [3] | outcome [4] | Potency [5] | Potency [6] | outcome [7] | Potency [8] | Potency [9] | outcome [10] | Potency [11] | Potency [12] | outcome [13] | Potency [14] | outcome [17] | Potency [18]

O=C(NC(=O)c1c(F)cccc1F)Nc1cc(Cl)c(OC(F)(F)C(F)C(F)(F)F)cc1Cl (centres undefined)
inactive: Potency [1] | outcome [2] | Potency [3] | outcome [4] | Potency [5] | Potency [6] | outcome [7] | Potency [8] | Potency [9] | outcome [10] | Potency [12] | outcome [13] | Potency [14] | Potency [15] | outcome [16] | outcome [17] | Potency [18] | outcome [20]
active: Potency [19] 19.3 µM and 26.6 µM

c1ccc(-c2ccccc2)cc1
inactive: Potency [1] | outcome [2] | Potency [3] | outcome [4] | Potency [5] | Potency [6] | outcome [7] | Potency [19] | Potency [8] | Potency [9] | outcome [10] | Potency [12] | outcome [13] | Potency [14] | Potency [15] | outcome [16] | outcome [17] | Potency [18] | outcome [20]

CCCCOC(=O)c1ccccc1C(=O)OCCCC
inactive: Potency [1] | outcome [2] | Potency [3] | outcome [4] | Potency [5] | Potency [6] | outcome [7] | Potency [8] | outcome [10] | Potency [11] | Potency [12] | outcome [13] | Potency [14] | Potency [15] | outcome [16] | outcome [17] | Potency [18]

CC(C)NC(=O)N1CC(=O)N(c2cc(Cl)cc(Cl)c2)C1=O
inactive: Potency [1] | outcome [2] | Potency [3] | outcome [4] | Potency [5] | Potency [6] | outcome [7] | Potency [8] | Potency [9] | outcome [10] | outcome [13] | outcome [17]
48.6 µM (active) and inactive: Potency [11]
54.5 µM (active) and inactive: Potency [12]
active: Potency [14] 10.9 µM

O=NN1CCCC1
inactive and 38.9 µM (active): Potency [5]
inactive: Potency [1] | outcome [2] | Potency [3] | outcome [4] | Potency [6] | outcome [7] | Potency [9] | outcome [10] | Potency [12] | outcome [13] | Potency [14] | Potency [15] | outcome [16] | outcome [17]
20.2 µM (active) and inactive: Potency [8] | Potency [18]

O=Cc1cccc(Oc2ccccc2)c1
inactive: Potency [1] | outcome [2] | Potency [3] | outcome [4] | Potency [5] | Potency [6] | outcome [7] | Potency [8] | Potency [9] | outcome [10] | Potency [11] | Potency [12] | outcome [13] | Potency [14] | Potency [15] | outcome [16] | outcome [17] | Potency [18]

C=C(C)CCl
inactive: activity change, negative = cytotoxicity [1] 6.36% [at 6.97 µM] | outcome [2] | Potency [3] | outcome [4] | Potency [5] | Potency [6] | outcome [7] | Potency [19] | Potency [8] | outcome [10] | Potency [11] | Potency [12] | outcome [13] | Potency [14] | outcome [17] | Potency [18] | outcome [20]

CCCCCCCCCl
inactive: Potency [1] | outcome [2] | Potency [3] | outcome [4] | Potency [5] | Potency [6] | outcome [7] | Potency [8] | Potency [9] | outcome [10] | Potency [11] | Potency [12] | outcome [13] | Potency [14] | Potency [15] | outcome [16] | outcome [17] | Potency [18]

CC1C=[C-]C=C1.[C-]#[O+].[C-]#[O+].[C-]#[O+].[Mn]
inactive: Potency [1] | outcome [2] | Potency [3] | outcome [4] | Potency [5] | Potency [6] | outcome [7] | Potency [8] | Potency [9] | outcome [10] | Potency [11] | Potency [12] | outcome [13] | Potency [14] | Potency [15] | outcome [16] | outcome [17] | Potency [18]

CCC[CH2][Sn]([Cl])([Cl])[Cl]
inactive: Potency [1] | outcome [2] | Potency [3] | outcome [4] | Potency [5] | Potency [6] | outcome [7] | Potency [8] | Potency [9] | outcome [10] | Potency [11] | Potency [12] | outcome [13] | Potency [14] | outcome [17] | Potency [18]

COC(=O)NC(=S)Nc1ccccc1NC(=S)NC(=O)OC
inactive: Potency [1] | outcome [2] | Potency [3] | outcome [4] | Potency [5] | Potency [6] | outcome [7] | Potency [8] | Potency [9] | outcome [10] | Potency [11] | Potency [12] | outcome [13] | Potency [14] | Potency [15] | outcome [16] | outcome [17] | Potency [18]

COP(N)(=O)SC (centres undefined)
inactive: Potency [1] | outcome [2] | Potency [3] | outcome [4] | Potency [5] | Potency [6] | outcome [7] | Potency [8] | Potency [9] | outcome [10] | Potency [12] | outcome [13] | Potency [14] | Potency [15] | outcome [16] | outcome [17] | Potency [18]

CCC12COCN1COC2
inactive: Potency [1] | outcome [2] | Potency [3] | outcome [4] | Potency [5] | Potency [6] | outcome [7] | Potency [8] | Potency [9] | outcome [10] | Potency [11] | Potency [12] | outcome [13] | Potency [14] | outcome [17] | Potency [18]
